Results filed as inconclusive are left out. Activity calls are given as the source filed them. Unless noted, calls follow the shape of the dose curve; as a rule, active = well fitted curve in the direction sought with a large enough effect in the repeat runs; inconclusive = weak or mixed curves; inactive = no such curve, though single readings can be large; an effect the other way counts as inactive or inconclusive.
Key:
[1] = qHTS assay to identify aromatase inhibitors - cell viability counter screen (AID 743084);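 also: cells stimulated with testosterone during compound exposure; nearly all actives have a fitted effect of over 55% in size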
[2] = molecular target: Aryl hydrocarbon receptor (Homo sapiens) (UniProt P35869); test: qHTS assay to identify small molecule that activate the aryl hydrocarbon receptor (AhR) signaling pathway (AID 743085);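 also: HG2L7.5c1 human HepG2 liver cells with stably integrated DRE-driven firefly reporter; series mostly up to about 70 µM; nearly all actives have a fitted effect of over 15% in size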
Sequence of Aryl hydrocarbon receptor (Homo sapiens) (P35869 whole entry, looked up): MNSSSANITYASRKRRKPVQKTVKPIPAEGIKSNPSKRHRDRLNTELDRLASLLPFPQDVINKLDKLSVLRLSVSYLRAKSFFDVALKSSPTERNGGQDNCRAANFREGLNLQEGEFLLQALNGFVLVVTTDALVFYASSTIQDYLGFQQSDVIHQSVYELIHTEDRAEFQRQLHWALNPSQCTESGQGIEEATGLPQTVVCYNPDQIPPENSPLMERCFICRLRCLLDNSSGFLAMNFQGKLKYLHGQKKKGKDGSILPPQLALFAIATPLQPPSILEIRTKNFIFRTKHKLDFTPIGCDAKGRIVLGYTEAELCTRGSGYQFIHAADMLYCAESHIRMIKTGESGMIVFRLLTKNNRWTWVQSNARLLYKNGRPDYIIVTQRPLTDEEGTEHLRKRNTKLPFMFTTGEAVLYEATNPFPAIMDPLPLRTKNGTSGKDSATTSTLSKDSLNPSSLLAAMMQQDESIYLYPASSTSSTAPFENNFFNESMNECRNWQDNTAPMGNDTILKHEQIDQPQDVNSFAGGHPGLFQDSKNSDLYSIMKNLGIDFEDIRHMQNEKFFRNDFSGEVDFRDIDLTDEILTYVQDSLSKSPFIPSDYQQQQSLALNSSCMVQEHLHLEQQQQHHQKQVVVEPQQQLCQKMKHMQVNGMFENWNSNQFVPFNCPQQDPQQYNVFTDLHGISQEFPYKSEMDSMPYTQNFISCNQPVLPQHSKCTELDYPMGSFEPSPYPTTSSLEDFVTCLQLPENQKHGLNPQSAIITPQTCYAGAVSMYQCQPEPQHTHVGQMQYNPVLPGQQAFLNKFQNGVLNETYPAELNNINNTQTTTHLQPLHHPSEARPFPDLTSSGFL
How it was run: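 HepG2 cells (HG2L7.5c1) stably carrying a firefly luciferase reporter driven by 20 dioxin responsive elements were exposed to compound for 24 h at 37C after a 5 h settling period; luminescence rise (ONE-Glo) indicated activation.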

[3] = molecular target: Peroxisome proliferator-activated receptor gamma (Homo sapiens) (UniProt P37231); test: qHTS assay to identify small molecule agonists of the peroxisome proliferator-activated receptor gamma (PPARg) signaling pathway (AID 743094; active = well fitted activation curve with a large enough effect in the signal ratio in the repeat runs, not every such curve was filed as active; the % refers to the signal ratio)
Sequence of Peroxisome proliferator-activated receptor gamma (Homo sapiens) (P37231 whole entry, looked up): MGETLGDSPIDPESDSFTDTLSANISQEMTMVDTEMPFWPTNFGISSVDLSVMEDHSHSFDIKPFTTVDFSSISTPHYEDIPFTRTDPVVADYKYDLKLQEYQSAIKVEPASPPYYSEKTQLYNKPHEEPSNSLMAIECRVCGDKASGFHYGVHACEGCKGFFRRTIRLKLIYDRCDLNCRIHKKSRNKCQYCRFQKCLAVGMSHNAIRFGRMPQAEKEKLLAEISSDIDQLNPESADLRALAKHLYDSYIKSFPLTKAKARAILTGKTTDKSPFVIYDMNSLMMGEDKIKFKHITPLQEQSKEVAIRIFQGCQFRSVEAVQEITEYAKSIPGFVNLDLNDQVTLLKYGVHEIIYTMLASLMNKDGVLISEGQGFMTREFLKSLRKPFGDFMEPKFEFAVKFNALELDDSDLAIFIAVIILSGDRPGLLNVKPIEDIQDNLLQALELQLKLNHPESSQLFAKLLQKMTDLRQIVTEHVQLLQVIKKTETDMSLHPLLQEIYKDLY
How it was run: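 Beta-lactamase FRET fluorescence was the read-out after a 1 h room-temperature substrate step, following 17 h compound treatment at 37C of HEK293H cells expressing a UAS-driven bla reporter responsive to PPARg.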

[4] = qHTS assay to identify small molecule antagonists of the peroxisome proliferator-activated receptor gamma (PPARg) signaling pathway - cell viability counter screen (AID 743194); also: nearly all actives have a fitted effect of over 55% in size
How it was run: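 Cytotoxicity counter screen in PPARg-bla HEK293H cells, same wells as reporter assay. Compounds plus 50 nM rosiglitazone (final) for 17 h at 37 C, then viability read by CellTiter-Glo luminescence.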

[5] = qHTS assay for small molecule agonists of the antioxidant response element (ARE) signaling pathway (AID 743202; active = well fitted activation curve with a large enough effect in the signal ratio in the repeat runs, not every such curve was filed as active; the % refers to the signal ratio)
How it was run: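 Agonist mode reporter screen: HepG2 cells with ARE-controlled beta-lactamase are incubated with test compounds for 16 h at 37 C, and beta-lactamase activity is measured as fluorescence of cleaved B/G FRET substrate.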

[6] = qHTS assay for small molecule agonists of the antioxidant response element (ARE) signaling pathway - cell viability counter screen (AID 743203; calls by dose curve; also: nearly all actives have a fitted effect of over 55% in size)
How it was run: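 HepG2 cells carrying ARE-driven beta-lactamase; 2,000 cells/well; 5 hrs plating; compound pinned from DMSO; 16 hrs 37C/5% CO2; CellTiter-Glo added; 30 min RT; luminescence.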

[7] = qHTS assay for small molecule activators of the heat shock response signaling pathway - cell viability counter screen (AID 743209); also: nearly all actives have a fitted effect of over 50% in size
How it was run: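 Luminescence from CellTiter-Glo, added after the beta-lactamase FRET read, gave the viability signal. Cells were HSE-bla HeLa treated with DMSO-dissolved compounds for 5 h at 37 C following overnight plating.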

[8] = qHTS assay for small molecule activators of the heat shock response signaling pathway (AID 743210; active = well fitted activation curve with a large enough effect in the signal ratio in the repeat runs, with a control signal flat, not every such curve was filed as active; the % refers to the signal ratio;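 also: HeLa cells with beta-lactamase reporter driven by heat shock elements; series mostly up to about 63 µM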)
How it was run: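 Quantitative high-throughput format using an engineered HeLa line in which heat shock response elements drive beta-lactamase; after 5 h with compound, cells received a B/G FRET substrate and fluorescence was read.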

[9] = qHTS assay to identify small molecule agonists of the peroxisome proliferator-activated receptor delta (PPARd) signaling pathway - cell viability counter screen (AID 743211); also: nearly all actives have a fitted effect of over 55% in size
How it was run: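 PPARd-bla HEK293H cells (UAS-beta-lactamase reporter) were treated with compounds for 17 h at 37 C. Viability was then read in the same wells by CellTiter-Glo luminescence after 30 min at room temperature.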

[10] = molecular target: Peroxisome proliferator-activated receptor delta (Homo sapiens) (UniProt Q03181); test: qHTS assay to identify small molecule agonists of the peroxisome proliferator-activated receptor delta (PPARd) signaling pathway (AID 743212; calls by dose curve)
Sequence of Peroxisome proliferator-activated receptor delta (Homo sapiens) (Q03181 whole entry, looked up): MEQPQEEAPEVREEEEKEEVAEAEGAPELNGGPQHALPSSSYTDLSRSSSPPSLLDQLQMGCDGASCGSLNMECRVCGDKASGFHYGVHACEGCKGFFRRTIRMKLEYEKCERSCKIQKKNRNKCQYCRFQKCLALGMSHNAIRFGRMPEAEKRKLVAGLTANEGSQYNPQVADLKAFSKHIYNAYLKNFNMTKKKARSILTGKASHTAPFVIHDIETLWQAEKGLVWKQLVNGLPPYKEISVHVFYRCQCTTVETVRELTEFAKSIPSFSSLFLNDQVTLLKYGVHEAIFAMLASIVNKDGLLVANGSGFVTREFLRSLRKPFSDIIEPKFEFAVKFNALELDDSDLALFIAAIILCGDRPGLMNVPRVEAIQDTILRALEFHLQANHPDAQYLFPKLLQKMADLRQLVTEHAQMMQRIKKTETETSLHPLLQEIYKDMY
How it was run: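 Quantitative high-throughput agonist screen in a HEK293H beta-lactamase reporter line under UAS control. Compounds in DMSO, at 37 C. Fluorescence read after 2 h with FRET substrate at room temperature.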

[11] = qHTS assay to identify small molecule antagonists of the peroxisome proliferator-activated receptor delta (PPARd) signaling pathway - cell viability counter screen (AID 743213); also: nearly all actives have a fitted effect of over 50% in size
How it was run: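 Same-well viability: cells pre-incubated 5 h, dosed with compound plus 300 nM L165041, kept 17 h at 37 C, FRET substrate 2 h RT, then CellTiter-Glo 30 min RT and luminescence.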

[12] = qHTS assay to identify small molecule agonists of the farnesoid-X-receptor (FXR) signaling pathway - cell viability counter screen (AID 743218); also: nearly all actives have a fitted effect of over 45% in size
How it was run: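 HEK 293T FXR-bla cells; 5 h pre-incubation, 16 h compound exposure at 37 C; LiveBLAzer substrate 2 h RT, then CellTiter-Glo 30 min RT, luminescence.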

[13] = qHTS assay to identify small molecule antagonists of the farnesoid-X-receptor (FXR) signaling pathway - cell viability counter screen (AID 743221; active = well fitted cell-killing curve with a large enough effect in the repeat runs, not every such curve was filed as active; also: nearly all actives have a fitted effect of over 50% in size)
How it was run: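 FXR-UAS-bla HEK 293T cells were treated with test compounds plus chenodeoxycholic acid (50 uM final) for 16 h at 37 C. Cell viability in the same wells was then read as CellTiter-Glo luminescence after 30 min at room temperature.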

[14] = molecular target: Peroxisome proliferator-activated receptor gamma (Homo sapiens) (UniProt P37231); test: qHTS assay to identify small molecule antagonists of the peroxisome proliferator-activated receptor gamma (PPARg) signaling pathway (AID 743191; calls by dose curve; also: series mostly up to about 63 µM; nearly all actives have a fitted effect of over 30% in size)
How it was run: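 GeneBLAzer PPARg UAS-bla HEK293H cells, 5 h post-plating, exposed to compounds 17 h at 37C. LiveBLAzer B/G FRET substrate added for 1 h at room temperature; beta-lactamase reporter read by fluorescence intensity.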

[15] = molecular target: Peroxisome proliferator-activated receptor delta (Homo sapiens) (UniProt Q03181); test: qHTS assay to identify small molecule antagonists of the peroxisome proliferator-activated receptor delta (PPARd) signaling pathway (AID 743215; active = well fitted inhibition curve with a large enough effect in the signal ratio in the repeat runs, not every such curve was filed as active; the % refers to the signal ratio;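 also: cells stimulated with agonist L165041 at 300 nM final during compound exposure; series mostly up to about 62 µM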)
How it was run: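 Read-out is beta-lactamase FRET fluorescence, measured 2 h after substrate addition at room temperature. Beforehand, UAS-bla HEK293H cells carrying the PPARd reporter were exposed to compounds with L165041 at 300 nM final for 17 h at 37 C.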

[16] = molecular target: Bile acid receptor (Homo sapiens) (UniProt Q96RI1); test: qHTS assay to identify small molecule antagonists of the farnesoid-X-receptor (FXR) signaling pathway (AID 743217; active = well fitted inhibition curve with a large enough effect in the signal ratio in the repeat runs, not every such curve was filed as active; the % refers to the signal ratio)
Sequence of Bile acid receptor (Homo sapiens) (Q96RI1 whole entry, looked up): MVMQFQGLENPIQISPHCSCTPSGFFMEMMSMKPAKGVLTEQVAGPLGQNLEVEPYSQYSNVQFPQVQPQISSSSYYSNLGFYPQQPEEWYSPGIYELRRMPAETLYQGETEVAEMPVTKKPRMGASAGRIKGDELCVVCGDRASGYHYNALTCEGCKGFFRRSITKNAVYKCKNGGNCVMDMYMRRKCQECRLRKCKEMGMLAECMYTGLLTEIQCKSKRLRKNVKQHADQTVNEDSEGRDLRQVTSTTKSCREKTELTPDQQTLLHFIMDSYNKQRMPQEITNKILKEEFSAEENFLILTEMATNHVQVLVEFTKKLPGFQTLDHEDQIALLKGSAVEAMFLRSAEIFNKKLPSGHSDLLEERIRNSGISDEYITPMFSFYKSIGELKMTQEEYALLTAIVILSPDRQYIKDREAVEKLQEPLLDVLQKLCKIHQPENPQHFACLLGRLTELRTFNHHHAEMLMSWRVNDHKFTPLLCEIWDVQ
How it was run: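 HEK 293T FXR-UAS-bla, 5000 cells/well; compound + CDCA 50 uM final; 16 h, 37 °C; B/G FRET substrate 2 h RT; fluorescence.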

[17] = molecular target: Bile acid receptor (Homo sapiens) (UniProt Q96RI1); test: qHTS assay to identify small molecule agonists of the farnesoid-X-receptor (FXR) signaling pathway (AID 743220; active = well fitted activation curve with a large enough effect in the signal ratio in the repeat runs, not every such curve was filed as active; the % refers to the signal ratio)
How it was run: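 Beta-lactamase reporter under UAS control in GeneBLAzer FXR HEK 293T cells (5000/well) measured with LiveBLAzer FRET substrate after 2 h at room temperature. Compound exposure lasted 16 h at 37C.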

[18] = molecular target: Vitamin D3 receptor (Homo sapiens) (UniProt P11473); test: qHTS assay to identify small molecule agonists of the vitamin D receptor (VDR) signaling pathway (AID 743222; calls by dose curve)
Sequence of Vitamin D3 receptor (Homo sapiens) (P11473 whole entry, looked up): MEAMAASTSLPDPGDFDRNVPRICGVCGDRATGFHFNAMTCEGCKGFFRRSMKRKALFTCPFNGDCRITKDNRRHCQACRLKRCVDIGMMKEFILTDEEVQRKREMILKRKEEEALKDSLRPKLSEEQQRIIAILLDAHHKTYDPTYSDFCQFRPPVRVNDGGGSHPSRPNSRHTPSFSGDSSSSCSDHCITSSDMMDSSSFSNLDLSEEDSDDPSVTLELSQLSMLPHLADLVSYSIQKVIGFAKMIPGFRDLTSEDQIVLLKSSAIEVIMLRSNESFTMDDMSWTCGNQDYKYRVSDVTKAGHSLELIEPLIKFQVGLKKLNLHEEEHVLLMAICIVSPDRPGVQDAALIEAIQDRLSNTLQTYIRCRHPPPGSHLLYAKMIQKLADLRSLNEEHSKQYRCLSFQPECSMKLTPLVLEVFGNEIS
How it was run: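 VDR-bla cells, 2,000/well; 4 h preincubation 37C; cpd (DMSO) 16 h; LiveBLAzer B/G substrate 2 h RT; fluorescence intensity read.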

[19] = molecular target: Vitamin D3 receptor (Homo sapiens) (UniProt P11473); test: qHTS assay to identify small molecule antagonists of the vitamin D receptor (VDR) signaling pathway (AID 743223; active = well fitted inhibition curve with a large enough effect in the signal ratio in the repeat runs, not every such curve was filed as active; the % refers to the signal ratio)
How it was run: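 VDR-bla cells were plated, incubated 4 h at 37C, then given compound and 1alpha,25-dihydroxyvitamin D3 (3 nM final). After 16 h at 37C, LiveBLAzer B/G FRET substrate was added for 2 h at room temperature and fluorescence read.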

[20] = qHTS assay to identify small molecule that activate the aryl hydrocarbon receptor (AhR) signaling pathway - cell viability counter screen (AID 743086);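 also: HepG2 liver cells carrying the AhR DRE luciferase reporter; series mostly up to about 70 µM; nearly all actives have a fitted effect of over 45% in size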
How it was run: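 HepG2-AhR-luc (HG2L7.5c1) cells, 4000/well, treated 24 h at 37 C with compound; viability measured as CellTiter-Fluor fluorescence after 30 min in the same wells as the luciferase read.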
% is scaled to controls: 0 for no effect and ±100 for the full control effect.

OCCCC1CCCCC1
inactive: Potency [1] | Potency [2] | outcome [3] | outcome [4] | Potency [5] | Potency [6] | outcome [7] | outcome [8] | Potency [9] | outcome [10] | Potency [11] | Potency [12] | Potency [13]

NCCCNCCSP(=O)(O)O
inactive: Potency [1] | Potency [2] | outcome [3] | ratio activity, negative = inhibition [14] -8.68% [at 13.2 µM] | activity change, negative = cytotoxicity [4] -6.69% [at 13.2 µM] | activation [5] -5.66% [at 8.36 µM] | activity change, negative = cytotoxicity [7] 4.97% [at 13.2 µM] | activation [8] -0.51% [at 13.2 µM] | activity change, negative = cytotoxicity [9] 8.83% [at 13.2 µM] | activation [10] -0.031% [at 13.2 µM] | viability change, negative = cytotoxic [11] 1.09% [at 13.7 µM] | ratio activity, negative = inhibition [15] -0.162% [at 13.7 µM] | activity change, negative = inhibition [16] 5.47% [at 13.2 µM] | activation [17] 0.213% [at 13.2 µM] | activity change, negative = cytotoxicity [13] 2.46% [at 13.2 µM]

N[C@H](C(=O)O)c1ccc(O)cc1
inactive: Potency [1] | Potency [2] | outcome [3] | Potency [14] | outcome [4] | Potency [5] | Potency [6] | outcome [8] | Potency [9] | outcome [10] | Potency [11] | Potency [15] | Potency [13] | outcome [18] | outcome [19]

O=C(O)COc1nn(Cc2ccccc2)c2ccccc12
inactive: Potency [1] | Potency [2] | Potency [14] | outcome [4] | Potency [5] | Potency [6] | outcome [7] | outcome [8] | Potency [9] | outcome [10] | Potency [11] | Potency [15] | Potency [12] | Potency [13]

C=CCS(=O)(=O)O
inactive: Potency [1] | Potency [20] | outcome [3] | Potency [14] | outcome [4] | Potency [5] | outcome [7] | outcome [8] | Potency [9] | outcome [10] | Potency [11] | Potency [15] | outcome [16] | Potency [12] | outcome [17] | Potency [13]

c1cnc(N2CCN(Cc3ccc4c(c3)OCO4)CC2)nc1
inactive: Potency [1] | Potency [20] | outcome [3] | Potency [14] | outcome [4] | Potency [5] | outcome [8] | Potency [9] | outcome [10] | Potency [11] | Potency [15] | Potency [13] | outcome [18] | outcome [19]

Cc1c(O)cccc1O
inactive: Potency [1] | Potency [20] | outcome [3] | Potency [14] | outcome [4] | Potency [5] | Potency [6] | outcome [7] | outcome [8] | Potency [9] | outcome [10] | Potency [11] | outcome [16] | Potency [12] | outcome [17] | Potency [13] | outcome [18] | outcome [19]

CC(=O)OC/C=C(\C)CC/C=C(\C)CCC=C(C)C
inactive: Potency [1] | Potency [20] | outcome [3] | Potency [14] | outcome [4] | Potency [6] | outcome [7] | Potency [9] | outcome [10] | Potency [11] | Potency [15] | Potency [12] | Potency [13] | outcome [18]
